Rows were chosen to be rich in hits. Some 9.2% of all compounds tested hit in one or more screens of this group.
NPC1 prom act: activates the NPC1 promoter. Huh7 NPC1 promoter luciferase reporter, 24 h. Potency, µM (highest dose often 9.22 µM), inactives show at the top dose activation, hits mostly activators. 320,000 compounds, 2.4% hits; note: % of control where 0% means no effect; nearly all actives have a fitted effect of over 60% in size
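Huh7 cells stably carrying NPC1 promoter–luciferase, plated in Opti-MEM with 10% FBS for 2 h, were exposed to compound in DMSO for 24 h at 37 °C; luciferase reagent was added for 10 min and luminescence read.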
Rab9 promoter act: activates the Rab9 promoter; Huh7 Rab9 promoter-luciferase reporter, luminescence, 24 h; Potency, µM (doses to about 9.22 µM), inactives show at the highest dose activation, negative = inhibition, most hits filed as activators; 320,000 compounds, 2.8% hits; note: % of control where 0% means no effect; nearly all actives have a fitted effect of over 60% in size
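Huh7 cells stably carrying Rab9 promoter–luciferase reporter, plated 1500 cells/well, compound added after 2 h and incubated 24 h at 37 °C; luciferase luminescence then read after 10 min with detection reagent.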
SMN2 splice enh: SMN2 splice variant enhancement; HEK293 SMN2-luciferase splicing reporter, luminescence, 30-36 h; Potency, µM (doses to about 46.1 µM), without a hit: at the highest dose activity change, positive = activation, usual class: activators; 210,000 compounds, 2.8% hits; AID 1458; note: % of control where 0% means no effect; nearly all actives have a fitted effect of over 55% in size
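qHTS luciferase splicing reporter: luminescence rises when SMN2 exon 7 is included in transfected HEK293 cells. Compound exposure lasted 30-36 h at 37C, with 4.5 mM final sodium butyrate as control, followed by a ONE-Glo read.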
ELG1 genotoxic: inducers of genotoxicity in HEK293T ELG1-luciferase cells. HEK293T ELG1-luciferase reporter, luminescence, 16 h. Potency, µM (highest dose often 46 µM), without a hit: at the highest dose activity change, positive = activation, hits mostly activators. 330,000 compounds, 1.3% hits. AID 504466; note: % of control where 0% means no effect; nearly all actives have a fitted effect of over 60% in size
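Cells (2,000/well) expressing the ELG1-luciferase fusion are dosed by pin tool and kept 16 hr at 37 °C, 5% CO2. Signal comes from ONE-Glo luciferase reagent after 30 min at room temperature.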
FLuc modulator: inhibits or activates purified firefly luciferase, miR-21 counter-screen | Potency, µM (series often up to 57.5 µM), for inactives: at the top dose activity change, negative = inhibition, most hits filed as inhibitors | P08659 | purified FLuc, Km substrates, luminescence inhibition | 360,000 compounds, 6.9% hits;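 note: plate controls were vehicle for no effect and reference inhibitor for full effect; nearly all actives have a fitted effect of over 55% in size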
Target sequence (P08659 whole entry, looked up): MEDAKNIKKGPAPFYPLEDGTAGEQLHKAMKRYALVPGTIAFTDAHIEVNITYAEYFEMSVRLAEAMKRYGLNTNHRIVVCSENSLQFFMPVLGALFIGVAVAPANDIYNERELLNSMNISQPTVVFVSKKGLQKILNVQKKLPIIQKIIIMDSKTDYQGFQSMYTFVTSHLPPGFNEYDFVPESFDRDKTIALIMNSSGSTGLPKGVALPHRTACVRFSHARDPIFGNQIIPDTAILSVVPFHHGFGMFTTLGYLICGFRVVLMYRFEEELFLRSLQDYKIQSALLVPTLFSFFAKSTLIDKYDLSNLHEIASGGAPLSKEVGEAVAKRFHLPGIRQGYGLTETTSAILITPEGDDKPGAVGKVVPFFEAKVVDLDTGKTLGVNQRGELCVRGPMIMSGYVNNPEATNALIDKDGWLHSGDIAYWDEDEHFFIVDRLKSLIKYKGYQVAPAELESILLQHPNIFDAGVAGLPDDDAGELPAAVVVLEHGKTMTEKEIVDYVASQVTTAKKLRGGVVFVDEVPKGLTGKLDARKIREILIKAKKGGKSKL
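Purified P. pyralis luciferase (10nM final) with 10uM D-luciferin and 10uM ATP (Km levels) in 50mM Tris acetate pH 7.5, 10mM Mg acetate, 0.01% Tween-20, 0.05% BSA; qHTS 6-point titration, ~60 µM downward; luminescence read.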
ELG1 DNA repair: ELG1-dependent DNA repair inhibition; HEK293T ELG1-luciferase reporter, luminescence, 16 h; DNA damage induced by 5-fluorouridine; Potency, µM (series often up to 46.1 µM), for the others: at the top dose activity change, negative = inhibition, actives largely listed as inhibitors; 330,000 compounds, 2.3% hits; AID 504467; note: % is set by controls: 0 for no effect and ±100 for the full control effect; nearly all actives have a fitted effect of over 55% in size
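DMSO vehicle served as the neutral condition. Each well held 2,000 cells given 5-fluorouridine plus compound; after 16 hr at 37 °C/5% CO2, ONE-Glo was added and luciferase measured 30 min later.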
Starred values were filed as active, the others as inactive; u = inconclusive; x = no result shown. Calls come from the whole dose curve; as a rule, active = well fitted curve in the direction sought with a large enough effect; inconclusive = small, poorly fitted or top-dose-only effect, or another doubt; inactive = no such curve, though single readings can be large; an effect the other way counts as inactive or inconclusive. Potency is the fitted concentration of half-maximal effect.

SMILES	NPC1 prom act	Rab9 promoter act	SMN2 splice enh	ELG1 genotoxic	FLuc modulator	ELG1 DNA repair
O=C(NC(=O)N1CCN(c2ccccc2)CC1)c1ccc(Cl)cc1	1%	20%	13µM*	u	27µM*	u
CCOc1c(Br)cc(/C=N\NC(=O)c2ccccc2)cc1OC	-2%	-3%	7%	-8%	5.4µM*	u
Cc1cc([N+](=O)[O-])nn1CCCC(=O)Nc1c(C)n(C)n(-c2ccccc2)c1=O	15%	11%	22%	-2%	-2%	17%
COc1ccc2nc(NC(=O)c3cc(=O)c4cc(C)cc(C)c4o3)sc2c1	x	x	-8%	x	-19%	x
C=CCNC(=O)c1cc2c(=O)n3ccccc3nc2s1	2.5µM*	1.8µM*	x	u	17µM*	u
O=C(CSc1nnc(CCCOc2ccc(Cl)cc2Cl)o1)Nc1ccc(C(=O)O)cc1	1%	-6%	9%	4%	5.4µM*	14%
Cc1ccc2c(c1)[nH]c1c(N3CCN(Cc4ccc5c(c4)OCO5)CC3)ncnc12	-3%	-15%	x	-1%	-10%	-16%
Cc1occc1-c1nc(-c2ccncc2)no1	13%	10%	u	18µM*	u	u
COc1ccc(Cc2nc(C(=O)Nc3ccc(OC)cc3)cs2)cc1	0%	-7%	-29%	u	24µM*	u
COc1cccc(C2C(C(N)=O)=C(C)Nc3ncnn32)c1 (stereo not drawn)	x	x	-6%	x	0%	x
COc1ccccc1C1C(C(C)=O)=C(C)N=c2s/c(=C\c3cc(OC)c(OC)c(OC)c3)c(=O)n21 (stereo not drawn)	-8%	-2%	19%	1%	-2%	23µM*
CCOC(=O)c1cccc(NC(=O)Cn2ncc3c(=O)oc4ccccc4c32)c1	x	x	-12%	x	2%	x
CC(/C=N/NC(=O)c1cc(-c2ccc(C)s2)[nH]n1)=C\c1ccccc1	-7%	1%	27%	4%	u	u
COc1ccc(NC(=O)c2cc(-c3ccc(OC)c(OC)c3)on2)cc1OC	-1%	11%	3%	2%	0%	13%
Fc1ccc(N/N=C/c2ccc(N3CCOCC3)cc2)c(F)c1	2.5µM*	2µM*	11µM*	u	12µM*	u
COc1cc(/C=N/NC(=O)C23CC4CC(CC(C4)C2)C3)cc(Br)c1O	-1%	3%	6%	2%	13µM*	1%
Cc1sc2nc(-c3ccccc3)oc(=O)c2c1C	20%	21%	x	3%	5.4µM*	13%
CC(=O)C1=C(C)NC(SCC(=O)c2ccc(F)cc2)=C(C#N)C1c1ccco1 (stereo not drawn)	-1%	8%	10%	16%	2%	u
O=C(O)COc1ccccc1/C=N/NC(=O)c1cc(-c2ccc(F)cc2)nc2ccccc12	-3%	-4%	-1%	0%	1.9µM*	u
O=C(Nc1ccc2c(c1)OCCO2)c1ccc(Br)cc1	2.5µM*	1.3µM*	x	u	1.1µM*	u
CCOc1cc(S(=O)(=O)n2nc(C)cc2C)ccc1Br	-5%	-13%	x	0%	-3%	-4%
CSc1ccccc1OCc1cc(C(=O)N2CCN(c3ccccc3)CC2C)no1 (stereo not drawn)	u	4.5µM*	x	13%	15µM*	u
COc1ccc(-c2c(C)nn3c(N4CCOCC4)cc(C)nc23)cc1OC	-5%	-4%	x	-8%	-1%	16µM*
CCOc1ccc(Nc2nc3ccccc3n3nnnc23)cc1	27%	4.5µM*	14%	u	u	u
Cc1[nH]nc(Nc2ccccc2)c1[N+](=O)[O-]	18%	13%	-8%	4%	u	u
SMILES	NPC1 prom act	Rab9 promoter act	SMN2 splice enh	ELG1 genotoxic	FLuc modulator	ELG1 DNA repair
Cc1ccc(NC(=O)CN2CCN(CCN=CC3=C(O)CC(c4ccc(C)cc4)CC3=O)CC2)cc1 (stereo not drawn)	0%	0%	-12%	1%	2%	7%
CCc1nnc(NS(=O)(=O)c2ccc(N=Cc3c(C)[nH]n(-c4ccc(C)c(C)c4)c3=O)cc2)s1	-1%	-2%	u	7%	15µM*	u
COc1ccc(NC(=O)COC(=O)C2CC3C=CC2C3)cc1 (stereo not drawn)	4%	3%	-1%	5%	17µM*	u
C[C@H](NC(=O)OCc1ccccc1)C(=O)NNC(=O)[C@H](Cc1ccccc1)NC(=O)OC(C)(C)C	1%	-2%	x	3%	0%	u
CCCOc1cccc(C(=O)Nc2cccnc2)c1	-2%	6%	-14%	14%	u	9%
COc1cccc(C(=O)Nc2cnn(C(C)C)c2)c1	u	2.5µM*	x	u	u	u
CCCc1ccc(C(=O)/C=C/N(C)C)cc1	1.1µM*	1.4µM*	x	9.2µM*	5.4µM*	u
COc1cc(/C=C2/C(=N)N3C(=NC2=O)SN=C3S(=O)(=O)C(C)C)ccc1OC(=O)c1ccco1	5%	0%	x	5%	13µM*	18%
CCc1cc(C(=O)Cc2ccccn2)c(O)cc1O	2%	-3%	x	-4%	-4%	u
Cc1ccccc1NC(=O)c1sc2nc3n(c(=O)c2c1C)CCC3	x	x	x	x	-3%	x
Cc1ccc(C)c(CNC(=O)CCn2cccn2)c1	x	x	x	x	-2%	x
CCCC(=O)Nc1sc(C(=O)Nc2cccc(N)c2)c(C)c1C(=O)OC	3.2µM*	0.89µM*	x	u	13µM*	u
CCOC(=O)CNC(=O)c1ccc(C)cc1	0%	2%	10%	10%	13µM*	9%
Cc1ccc(NC(=O)Nc2ccccc2C(=O)NCc2ccccc2)cc1	21%	21%	2%	u	4.8µM*	u
CCc1ccc(C(=O)Nc2ccc(C)c(NS(C)(=O)=O)c2)cc1	u	13%	x	1%	12µM*	u
O=c1oc(-c2ccco2)nc2sc3c(c12)CCCC3	11%	-3%	14µM*	0%	1.5µM*	u
CCc1nnc(NS(=O)(=O)c2ccc(NS(=O)(=O)c3ccc(NC(C)=O)cc3)cc2)s1	-4%	-2%	-8%	-2%	1%	10%
c1cc(-c2nnc(-c3ccncc3)o2)ccn1	-1%	3%	5%	0%	3%	8%
O=C(Nc1ccc2c(c1)OCO2)c1ccc2nc[nH]c2c1	u	3.5µM*	u	16µM*	21µM*	u
COc1ccccc1COC(=O)N/C=C/c1ccco1	u	u	u	10%	15µM*	4%
CCCC(=O)N=C1SC2CS(=O)(=O)CC2N1c1ccc(-c2nc3ccc(C)cc3s2)cc1 (stereo not drawn)	3.5µM*	4µM*	x	21µM*	5.4µM*	u
CCNc1c(NC(=O)C2CCC(C)CC2)c(=O)oc2ccccc12 (stereo not drawn)	2%	4%	x	0%	0%	2%
CCOC(=O)N1CCC(NC(=O)Cn2cc3c(n2)CCC(C)C3)CC1 (stereo not drawn)	3%	-4%	-6%	-5%	-2%	-2%
